Laboratory results published in PubChem BioAssay AID1159568 (Broad Institute, 2015).
Measured potencies and affinities stand elsewhere. Records with an inconclusive call do not appear. The source made the active and inactive calls.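 The calls were made as follows: active = signal loss with an EC50 at or below twice the highest valid dose for that sample; inconclusive = flat curve with 30 to 70% inhibition, or poor fit; inactive = the rest.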

Test: Dd2 parasite growth inhibition in erythrocytes – SYBR Green, dry powder samples, set 9, dose response (AID 1159568)
Conditions: P. falciparum Dd2 in erythrocytes, 72 h; series mostly up to 19.5 µM

Row | Structure (SMILES) | outcome
1 | Cc1noc(C)c1S(=O)(=O)N(C)C[C@H]1OCc2cn(nn2)CCCC(=O)N([C@@H](C)CO)C[C@@H]1C | inactive
2 | O=C(NCc1ccc2c(c1)OCO2)[C@@H]1[C@@H](CO)[C@@H]2Cn3c(cccc3=O)[C@H]1N2Cc1cncnc1 | inactive
3 | COc1cccc(NC(=O)N[C@@H]2CC[C@H](CC(=O)N3CCN(C)CC3)O[C@@H]2CO)c1 | inactive
4 | CC(C)[C@@H]1COCc2cnnn2CCC[C@H](C)C(=O)N1 | inactive
5 | COCC(=O)N1C[C@H](C)[C@@H](OC)CN(C)C(=O)c2ccc(NC(=O)Nc3cccc(F)c3)cc2OC[C@@H]1C | inactive
6 | C[C@H]1CN([C@@H](C)CO)C(=O)CCCn2cc(nn2)CO[C@H]1CN(C)C(=O)Nc1cccc2ccccc12 | inactive
7 | COc1ccc(NC(=O)N(C)C[C@H]2Oc3ccc(NC(=O)CCN4CCOCC4)cc3C(=O)N([C@H](C)CO)C[C@@H]2C)cc1 | inactive
8 | COc1ccc(CNC(=O)C[C@H]2CC[C@@H](NC(=O)CN(C)C)[C@H](CO)O2)cc1 | inactive
